# Source: PubChem BioAssay
# Several values for one entry are separate records, joined by “and”; a condition that tells them apart may be missing. Equal entries are not always repeated. Results filed as inconclusive are left out. The source holds several records for some structures; these can differ, active in one and inactive in another. Activity calls are given as the source filed them. Cut-off read from the data, not from the text of the source, unless noted: active = inhibition above about 80%; inactive = the rest.
# Assays:
# [1] = SU-DIPG-VI glioma cell viability, MIPE4.0 library, CellTiter-Glo luminescence, qHTS (AID 1347066; cut-off not given, nearly all actives have AC50 up to about 30 µM;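 note: cells exposed to compound for 48 hours before readout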); conditions: CellTiter-Glo ATP luminescence
# [2] = SU-DIPG-XXV glioma cell viability, MIPE5.0 library, qHTS (AID 1347068; cut-off not given, nearly all actives have IC50 up to about 30 µM)
# [3] = sensitizers of A549 cells to miR-34 induction, primary screen, imaging, A549 dox-inducible miR-34, nuclei and caspase counts (AID 1347080;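 active = compounds whose cell count with miR-34 switched on is under 0.7 times the count with it off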); conditions: A549 miR-34 inducible, Hoechst nuclei count, 48 h
# [4] = survival rescue of mitochondrial mutant cells in low glucose, primary screen, MELAS cybrids, Rieske KO mouse fibroblasts, CellTiter-Glo (AID 1508586;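 active = mean z-score across replicates of 1.96 or higher in either the MELAS or the Rieske mutant cell line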;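 note: z relative to plate mean and SD of compound and empty wells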)
# [5] = biological target: NAD(+) hydrolase SARM1 (Homo sapiens) (UniProt Q6SZW1); experiment: SARM1 TIR NADase inhibitors, cell lysate, NAD-Glo luminescence (AID 1508614;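 active = compound whose remaining NAD level is above about 45 nM, limit read from the data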;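 note: higher remaining NAD means stronger inhibition of SARM1 NADase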); conditions: SAM-TIR HEK293T lysate NADase, at 1 µM, stronger effect = higher value
# [6] = viability rescue of complex I mutant cybrids, primary screen, cell-based, galactose medium, ATP luminescence (AID 1645843;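 active = z-score of at least 1.8 in each of two replicates, scored against plate mean and spread of sample wells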;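 note: positive z means more ATP and so rescue of galactose-driven cybrid death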); conditions: complex I mutant cybrid cells, 72 h, stronger effect = higher value
# [7] = biological target: Mitogen-activated protein kinase 7 (Homo sapiens) (UniProt Q13164); experiment: ERK5 transactivation activators in reporter cells, primary screen, cell-based, HTS (AID 1508626;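 active = luciferase signal above three times the same-plate solvent-only control wells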;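 note: luciferase driven by Gal4-ERK5 fusion binding five Gal4 sites before minimal TATA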); conditions: HeLa Gal4-ERK5 transactivation, 18 h, at 5 µM, stronger effect = higher value
# [8] = inhibitors of Cryptococcus chitosan production, flow cytometry, Cibacron Brilliant Red staining (AID 1347148; call rule not given here;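 note: compound exposure lasted three days at 37 degrees C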); conditions: Cryptococcus neoformans chitosan, stronger effect = lower value; at 10 µM unless noted
# [9] = phospholipid biosynthesis inhibitors in animal cells, primary screen, cell-based, LOPAC library, screen 4 (AID 1347384; call rule not given here); conditions: phospholipid biosynthesis inhibition screen, at 10 µM
# [10] = LFS_MB_P medulloblastoma growth inhibition, cell-based, chromothripsis tumors, cisplatin or BGB combos (AID 1671449); conditions: LFS_MB_P medulloblastoma cells;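 note: cells exposed for 96 hours; 0% = vehicle DMSO and 100% = killing by high DMSO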
# [11] = HDN33 neuroblastoma growth inhibition, cell-based, chromothripsis tumors, cisplatin or BGB combos (AID 1671450); conditions: HDN33 neuroblastoma cells, stronger effect = higher value;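 note: cells exposed to compound for four days; 0% = vehicle DMSO and 100% = cell killing by high DMSO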
# [12] = ICB984 medulloblastoma cell growth inhibition, synergistic combos for chromothripsis tumors, cisplatin or BGB combos (AID 1671451; call rule not given here;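 note: cells exposed for 96 hours before readout; 0% = vehicle DMSO and 100% = killing by high DMSO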); conditions: ICB984 medulloblastoma cells, drug combinations, stronger effect = higher value
# [13] = LFS_MB_1R medulloblastoma cell growth inhibition, synergistic combos for chromothripsis tumors, cisplatin or BGB combos (AID 1671452); conditions: LFS_MB_1R medulloblastoma cells, stronger effect = higher value;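 note: cells exposed for 96 hours before readout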
# [14] = HTB85 osteosarcoma cell growth inhibition, synergistic combos for chromothripsis tumors, BGB or cisplatin IC20 combos (AID 1671453); conditions: HTB85 osteosarcoma cells, drug combinations, stronger effect = higher value;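 note: cells exposed for 96 hours before readout; 0% = vehicle DMSO and 100% = high DMSO killing control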
# [15] = CRL2098 osteosarcoma cell growth inhibition, synergistic combos for chromothripsis tumors, BGB or cisplatin IC20 combos (AID 1671454); conditions: CRL2098 osteosarcoma cells, drug combinations, stronger effect = higher value;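 note: cells exposed for 96 h before readout; 0% = vehicle DMSO and 100% = killing by high DMSO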
# [16] = HD-MB03 medulloblastoma cell growth inhibition, synergistic combos for chromothripsis tumors, BGB or cisplatin IC20 combos (AID 1671455; in the data active = inhibition above about 83%;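 note: 0% = vehicle DMSO and 100% = high DMSO as cytotoxic control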); conditions: HD-MB03 medulloblastoma cells, stronger effect = higher value
# [17] = stronger effect = lower value, cell number ratio, induced over uninduced
# [18] = measured here: relative caspase fold change +Dox/-Dox
# [19] = measured here: total cells with miR-34 induction, stronger effect = lower value
# [20] = measured here: total cells without miR-34 induction
# [21] = MELAS cybrid survival, CellTiter-Glo 48 h, stronger effect = higher value
# [22] = Rieske KO mouse fibroblast survival, CellTiter-Glo 72 h
# [23] = measured here: combination with BGB IC40, at 0.05 µM
# Chain of NAD(+) hydrolase SARM1 (Homo sapiens) (Q6SZW1 whole entry, looked up): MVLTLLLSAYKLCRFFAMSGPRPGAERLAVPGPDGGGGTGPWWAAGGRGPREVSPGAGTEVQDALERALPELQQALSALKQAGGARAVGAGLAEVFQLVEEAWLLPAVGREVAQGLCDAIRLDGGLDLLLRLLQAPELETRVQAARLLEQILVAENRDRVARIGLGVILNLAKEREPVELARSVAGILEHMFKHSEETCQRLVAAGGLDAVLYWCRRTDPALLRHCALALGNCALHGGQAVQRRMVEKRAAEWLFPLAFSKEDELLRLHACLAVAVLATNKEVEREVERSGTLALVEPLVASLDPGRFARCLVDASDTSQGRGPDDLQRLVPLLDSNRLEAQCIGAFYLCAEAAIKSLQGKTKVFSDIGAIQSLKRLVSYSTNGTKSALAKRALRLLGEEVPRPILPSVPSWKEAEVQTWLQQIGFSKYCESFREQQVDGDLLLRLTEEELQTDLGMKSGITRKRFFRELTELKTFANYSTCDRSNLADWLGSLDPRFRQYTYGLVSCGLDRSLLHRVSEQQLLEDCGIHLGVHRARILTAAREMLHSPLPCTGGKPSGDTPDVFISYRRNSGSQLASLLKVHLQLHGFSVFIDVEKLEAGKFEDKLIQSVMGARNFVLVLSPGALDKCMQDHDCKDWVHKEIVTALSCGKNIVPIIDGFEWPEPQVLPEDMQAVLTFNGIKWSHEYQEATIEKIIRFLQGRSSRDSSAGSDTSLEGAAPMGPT
# Chain of Mitogen-activated protein kinase 7 (Homo sapiens) (Q13164 whole entry, looked up, the tested form may be a part): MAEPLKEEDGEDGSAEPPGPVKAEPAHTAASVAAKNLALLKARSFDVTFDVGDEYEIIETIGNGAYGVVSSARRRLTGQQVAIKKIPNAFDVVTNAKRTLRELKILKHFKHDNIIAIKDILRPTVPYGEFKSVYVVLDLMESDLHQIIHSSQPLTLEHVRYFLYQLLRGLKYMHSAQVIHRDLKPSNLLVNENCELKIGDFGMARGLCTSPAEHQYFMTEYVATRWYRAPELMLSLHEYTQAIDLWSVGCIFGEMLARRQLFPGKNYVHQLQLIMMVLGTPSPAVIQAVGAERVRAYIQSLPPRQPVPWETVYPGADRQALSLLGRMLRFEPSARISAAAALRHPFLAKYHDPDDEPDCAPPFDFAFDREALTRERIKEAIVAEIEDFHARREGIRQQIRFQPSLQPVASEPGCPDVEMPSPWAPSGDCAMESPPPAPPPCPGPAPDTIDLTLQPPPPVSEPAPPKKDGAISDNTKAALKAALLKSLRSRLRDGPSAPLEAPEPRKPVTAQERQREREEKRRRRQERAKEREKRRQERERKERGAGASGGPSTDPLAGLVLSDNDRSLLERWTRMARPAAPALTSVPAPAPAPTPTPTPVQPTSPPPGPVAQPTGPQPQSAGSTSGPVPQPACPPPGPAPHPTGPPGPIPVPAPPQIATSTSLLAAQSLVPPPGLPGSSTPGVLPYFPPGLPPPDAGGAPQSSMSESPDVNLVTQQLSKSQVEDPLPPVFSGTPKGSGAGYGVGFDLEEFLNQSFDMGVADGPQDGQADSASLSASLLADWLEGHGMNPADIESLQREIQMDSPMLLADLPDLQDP
smiles,measurement,setting,value
CC(=O)Oc1ccccc1C(=O)Nc1ncc([N+](=O)[O-])s1,AC50,[1],9.59 µM (active)
same,outcome,[2],inactive
same,fold change,[3]; [17],1.08 (inactive) and 0.866 (inactive)
same,fold change,[3]; [18],1.12 and 1.29
same,cell count,[3]; [19],2500 and 6120
same,cell count,[3]; [20],2310 and 7070
same,z-score,[4]; [21],-0.496 (inactive) and -0.13 (inactive)
same,z-score,[4]; [22],-2.39 and 0.602
same,remaining NAD,[5],10 nM (inactive)
same,z-score,[6],-1.79 (inactive)
O=C(N[C@H](CO)[C@H](O)c1ccc([N+](=O)[O-])cc1)C(Cl)Cl,outcome,[1],inactive
same,fold change,[3]; [17],0.94 (inactive) and 0.855 (inactive)
same,fold change,[3]; [18],1.13 and 1.29
same,cell count,[3]; [19],8280 and 6420
same,cell count,[3]; [20],8810 and 7510
same,z-score,[4]; [21],-0.509 (inactive) and 0.536
same,z-score,[4]; [22],-3.37 and 2.44
same,remaining NAD,[5],10 nM (inactive)
same,luciferase signal,[7],88 AU (inactive)
same,z-score,[6],-0.74 (inactive)
O=C(O)c1cccnc1Nc1cccc(C(F)(F)F)c1,outcome,[1],inactive
same,fold fluorescence,[8],3.63 [at 177.2 µM] (inactive)
same,outcome,[9],inactive
same,z-score,[4]; [21],-0.334 (inactive) and -0.267 (inactive) and 0.0798 (inactive)
same,z-score,[4]; [22],-0.307 and -0.187 and -0.378
same,remaining NAD,[5],10 nM (inactive)
same,luciferase signal,[7],60 AU (inactive)
same,z-score,[6],-0.15 (inactive) and 0.22 (inactive)
COc1cc(NS(=O)(=O)c2ccc(N)cc2)nc(OC)n1,outcome,[1],inactive
same,fold change,[3]; [17],0.911 (inactive) and 0.916 (inactive) and 0.961 (inactive)
same,z-score,[4]; [21],-0.175 (inactive) and 0.0464 (inactive) and -0.547 (inactive)
same,z-score,[4]; [22],0.68 and -0.334 and -1.37
same,remaining NAD,[5],10 nM (inactive)
same,luciferase signal,[7],48 AU (inactive)
same,z-score,[6],-0.135 (inactive)
O=c1c(-c2ccc(O)cc2)coc2cc(O)cc(O)c12,outcome,[1],inactive
same,fold fluorescence,[8],4.75 [at 185 µM] (inactive)
same,outcome,[9],inactive
same,z-score,[4]; [21],-0.427 (inactive)
same,z-score,[4]; [22],0.508
same,luciferase signal,[7],276 AU (active)
same,z-score,[6],1.99 (active) and 1.98 (inactive)
same,inhibition,"[10]; at 0.5 µM, stronger effect = higher value",-9.97% (inactive) and -4.89% (inactive)
same,inhibition,"[10]; measured here: combination with BGB IC20, at 0.005 µM",-17.8% and -1.45%
same,inhibition,"[10]; measured here: combination with BGB IC40, at 0.005 µM",-18% and -3.22%
same,inhibition,[10]; [23],-25.1% and -11.9%
same,inhibition,"[10]; measured here: combination with cisplatin, at 0.5 µM, stronger effect = higher value",-5.93% and -18.3%
same,inhibition,"[10]; measured here: combination with cisplatin, at 5 µM, stronger effect = higher value",8.08% and 3.66%
same,inhibition,"[11]; BGB combo, at 5 µM",-47.6% and 34.9%
same,inhibition,[11]; at 0.5 µM,-42.8% (inactive) and -12.6% (inactive)
same,inhibition,"[11]; cisplatin combo, at 5 µM",-40% and 3.53%
same,inhibition,"[11]; measured here: with BGB IC20 combination, at 0.5 µM",-43.9% and -15.8%
same,inhibition,"[11]; measured here: with cisplatin IC20 combination, at 0.5 µM",-42.3% and -4.37%
same,inhibition,"[11]; single agent, at 5 µM",-15.6% and 2.01%
same,inhibition,"[12]; BGB IC20 combo, at 0.005 µM",8.8% and -0.198%
same,inhibition,"[12]; BGB IC40 combo, at 0.005 µM",-22.1% and -29.4%
same,inhibition,"[12]; BGB IC40 combo, at 0.05 µM",-7.4% and -6.46%
same,inhibition,[12]; at 0.5 µM,-34.3% (inactive) and -16.8% (inactive)
same,inhibition,"[12]; cisplatin combo, at 0.05 µM",-11.3% and -9.44%
same,inhibition,"[12]; cisplatin combo, at 0.5 µM",-39.9% and -21.8%
same,inhibition,"[12]; cisplatin combo, at 5 µM",-72.1% and -7.73%
same,inhibition,"[12]; measured here: 5 uM single agent, at 5 µM",-9.66% and -12.4%
same,inhibition,[13]; at 0.5 µM,-22.6% (inactive) and -10.7% (inactive)
same,inhibition,[13]; [23],-45.5% and -14.8%
same,inhibition,"[13]; measured here: combination with cisplatin, at 0.5 µM",-45.5% and -6.51%
same,inhibition,"[13]; measured here: combination with cisplatin, at 5 µM",-62.6% and -7.84%
same,inhibition,[14]; at 0.5 µM,-23.1% (inactive) and -8.31% (inactive)
same,inhibition,"[14]; measured here: with BGB IC20, at 0.5 µM",-24.9% and -17.6%
same,inhibition,"[14]; measured here: with BGB IC20, at 5 µM",-18.6% and -5.83%
same,inhibition,"[14]; measured here: with cisplatin IC20, at 0.5 µM",-32.2% and -12.6%
same,inhibition,"[14]; measured here: with cisplatin IC20, at 5 µM",-33.6% and -5.76%
same,inhibition,"[14]; single agent, at 5 µM",-0.415% and -6.72%
same,inhibition,[15]; at 0.5 µM,-89.3% (inactive) and -22.4% (inactive)
same,inhibition,"[15]; measured here: combination with BGB at IC20, at 0.5 µM",-68.7% and -13.6%
same,inhibition,"[15]; measured here: combination with cisplatin at IC20, at 0.5 µM",-148% and -31.4%
same,inhibition,[16]; at 0.5 µM,-19.5% (inactive) and -5.86% (inactive)
same,inhibition,"[16]; measured here: combo with BGB at IC20, at 0.5 µM",-19.9% and -0.815%
same,inhibition,"[16]; measured here: combo with cisplatin at IC20, at 0.5 µM",-26.5% and -4.16%
